Assay results from PubChem BioAssay (NCI).
About 83,000 compounds went through this panel and 20% of them were active in at least one assay; those are over-represented in the sample as a whole.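 Treatment: one concentration, 48 hours, 96-well format. Scoring: percent growth, with anything below 10 considered active.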 Unmarked numbers belong to inactive results. Active and inactive are the calls of the source.

test system: HCC-2998 colon; assay: NCI-60 one-dose screen, 48 h (100 = growth as untreated, 0 = no growth, -100 = all killed); settings: 10 µM unless noted
Method: Growth inhibition of the HCC-2998 human tumor cell line is measured as a screen for anti-cancer activity. Cells are grown in 96 well plates and exposed to the test compound for 48 hours. Compounds are tested at a single concentration, which is 10^-5 M for most compounds. The reported endpoint is percent growth (GI% or GIPRCNT), where numbers from 0 - 100% represent growth inhibition, and numbers from -100% - 0 represent cell death. For example, a value of 40 represents 60% growth inhibition. A value of 0 means no net growth occurred over the course of the experiment. A value of -40 indicates 40% of cells at the beginning of the experiment died by the end of the experiment. A value of -100 means all cells are dead at the end of the experiment.
NCI-60 Human Tumor Cell Lines Screen was performed using the standard one-dose NCI protocol, which is described in more detail at https://dtp.cancer.gov/discovery_development/nci-60/default.htm.
Compounds with GIPRCNT values below 10 were considered active. Activity score was based on GIPRCNT using the following formula: […]
Score is 0 for GIPRCNT values of 100 or above, 50 for GIPRCNT values of 0, and 100 for GIPRCNT values of -100.

Compound | growth
COc1cc(/C=C/C(=O)c2ccc(Nc3ncnc4ccccc34)cc2)cc(OC)c1 | -37.6% (active)
OC(c1ccccc1)c1ccccn1 (stereo not given) | 104%
O=C1/C(=C/c2ccc(O)cc2)COc2ccc(-c3ccccc3)cc21 | 82%
CCCCCCCCOc1ccc(/C=N/Nc2cc(C)nc3ccc(Cl)cc23)cc1 | -58.6% (active)
COc1cc(NCCCN(CC(C)C)C2CCCC2)c2ncccc2c1 | 92.4%
CC(=O)N1c2ccccc2NC2=C(C(=O)N(C)C2(C)C)C1C (stereo not given) | 60.8%
CCCc1cc2c(cc1Br)OCO2 | 103%
CNC(=O)c1c(NC(=O)c2ccc(C(C)C)cc2)sc2c(CN(C)C)c(O)ccc12 | 55.4%
C=C(C)[C@@H]1CC[C@]2(CO)CC[C@]3(C)[C@H](CC[C@@H]4[C@@]5(C)CCCNC(C)(C)[C@@H]5CC[C@]43C)[C@@H]12 | -5.02% (active)
O=C(Nc1nc2ccc(S(=O)(=O)Nc3ccc(C4(C(F)(F)F)CC4)cc3)cc2[nH]1)c1cnccn1 | 63.4%
Cc1ccc2[nH]c(=S)n(-c3ccc(S(=O)(=O)Nc4ccc(Cl)nn4)cc3)c(=O)c2c1 | 104%
COc1nc(N)nc(-n2c(-c3ccc(C)cc3)nc3ccccc32)c1NCc1ccc(C)cc1 | 103%
O=C(Nc1ccc2ncnc(Nc3ccc(Oc4cccc(F)c4)c(Cl)c3)c2c1)c1ccc(CNCCO)cc1 | -8.44% (active)
Nc1c(C(=O)Nc2cccc3ccncc23)sc2nc3c(cc12)C(=O)CCC3 | 77.2%
COc1cccc2c1C(=O)c1c(O)c3c(c(O)c1C2=O)C[C@@](O)(C(=O)CO)C[C@@H]3O[C@H]1C[C@H](N)[C@@H](O)[C@H](C)O1 | -22.8% (active)
FC(F)(F)c1cccc(Nc2ccccc2)c1 | 98.9%
Cc1ccc(C2CC(c3cccc(Nc4ccncc4)c3)=NN2c2cc(Cl)cc(Cl)c2)cc1 (stereo not given) | -77.7% (active)
C=C1C(=O)O[C@H]2[C@H]1CC/C(COC(=O)NCCc1c[nH]c3ccc(Cl)cc13)=C\CC[C@@]1(C)O[C@@H]21 | 55.1%
Cc1nn(-c2ccccc2)c(N2CCOCC2)c1/C=N/N=c1\sc2ccccc2n1C | 106%
COc1ccc(-c2c[nH]c(C(=O)O)c2-c2cc(OC)c3c(c2OC)OCO3)cc1 | 100%

Compound | growth
O=C(Nc1sc2c(c1C(=O)O)CCCC2)c1cccc(C(F)(F)F)c1 | 101%
C=C(C)[C@@H]1CC[C@]2(C=O)CC[C@]3(C)[C@H](CC[C@@H]4[C@@]5(C)CCCNC(C)(C)[C@@H]5CC[C@]43C)[C@@H]12 | 41.6%
COc1cc(-c2nc3sccn3c2-c2ccnc(NCCNS(=O)(=O)c3ccc(F)cc3)n2)ccc1F | 43.5%
COc1ccc(-c2nc3sccn3c2/C=C/C(=O)c2cc(OC)c(OC)c(OC)c2)cc1 | 71.2%
Cn1c(COC(=O)NCCn2ccnc2)nc2c(N3CCOCC3)nc(-c3ccccc3)nc21 | -82.1% (active)
CC1(C)CCCN1CCCN1c2ccccc2Sc2ccc(Cl)cc21 | 56.7%
O=C(O)CCCCCCCCCCCCCCC(=O)O | 101%
COc1cc2nc(-c3ccc(C(F)(F)F)cc3)cc(OCCCN3CCCCC3)c2cc1OC | 56%
CC(=O)c1c(-c2ccc(OC(F)(F)F)cc2)nc2ccccn12 | 105%
CCNC(=S)NNC(=O)c1cc2ccc1CCc1ccc(cc1)CC2 | 103%
O=S(=O)(NCCCNc1nccc(-c2c(-c3cccc(O)c3)nc3occn23)n1)c1ccc(Br)cc1 | 121%
CCN(CC)CCCC(Nc1c2ccc(Cl)cc2nc2ccc(OC)cc12)c1ccc(Cl)cc1 (stereo not given) | -75.4% (active)
Cc1ccc(S(=O)(=O)Nc2ccc(Cl)cc2)cc1 | 104%
Nc1cc(N)c2cccnc2c1O | 77.1%
Cn1c(COC(=O)N2CCCCC2)nc2c(N3CCOCC3)nc(-c3ccccc3)nc21 | -76.4% (active)
O=C(CCN1CCCC1)Nc1ccc2c(NCc3ccc(F)cc3)c3ccccc3nc2c1 | -32.5% (active)
Cn1c(=O)c2[nH]c(CCCc3nc4c([nH]3)c(=O)n(C)c(=O)n4C)nc2n(C)c1=O | 112%
FC(F)(F)c1cccc(Oc2ccc(Nc3ncnc4ccc(OCCCN5CCOCC5)cc34)cc2Cl)c1 | 29.3%
CCCOc1nc(SCCC)nc2c1cnn2-c1ccccc1 | 99.6%
CC(=O)N1N=C(c2cccc(Nc3ccncc3)c2)CC1c1ccccc1 (stereo not given) | 103%
